The compounds below were run on E18 rat cortical neuron-glia co-culture (assay: myelination (MBP fiber length per Olig2+ nucleus), % of 1 µM DAPT response (DMSO = 0) (% of DAPT); higher = more myelination, active = 50 or more). Conditions: 5 µM; treatment time: 8 days (DIV5-DIV13).
Procedure, shortened: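 Rat cortical co-cultures from E18 tissue were dissociated with papain and plated at 20,000 cells/well on 96-well plates coated with poly-d-lysine/laminin. From DIV5 to DIV13, library compounds were added at 1 or 5 µM in myelination medium. After fixation in 4 % paraformaldehyde, cultures were immunostained for MBP and Olig2 and counterstained with DAPI, and four 10X fields were analysed in each of duplicate wells. The myelination value is the length of continuous straight MBP fibers per Olig2+ nucleus, normalised so that 0.1 % DMSO is 0 and a 1 µM positive control is 100.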

myelination, inactive:
CC(C)NCC(O)COc1ccc(COCCOC(C)C)cc1 (stereo not given) [Bisoprolol] -38.2
CCCCNc1cc(C(=O)O)cc(S(N)(=O)=O)c1Oc1ccccc1 [Bumetanide] -11.3
CC(=O)OCC(=O)[C@@]1(O)CC[C@H]2[C@@H]3C[C@H](C)C4=CC(=O)C=C[C@]4(C)[C@H]3[C@@H](O)C[C@@]21C [Methylprednisolone acetate] -15.1
N[C@@H]1CONC1=O [Cycloserine] -32.4
CC1(C)O[C@@H]2C[C@H]3[C@@H]4C[C@H](F)C5=CC(=O)C=C[C@]5(C)[C@@]4(F)[C@@H](O)C[C@]3(C)[C@]2(C(=O)CO)O1 [Fluocinolone Acetonide] 6.47
